Assay outcomes (PubChem)
Efflux pump mplx = antifungal efflux pump inhibition, Nile Red retention | S. cerevisiae Candida pump triplex | inhibition, % at 10 µM | 330,000 tested, 0.44% active | AID 485275;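 active = plate passing quality check with inhibition over a set limit, or well fluorescence over plate mean plus 4 SD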;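 also: Nile Red retained in pooled yeast measured as flow cytometry median fluorescence; 0% = buffer negative control and 100% = Enniatin B positive control; higher means more Nile Red kept so more efflux inhibition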
GC-B act = GC-B (human) receptor activation; 370,000 tested, 0.11% active; HEK293-GC-B cells, CNP EC30, cGMP TR-FRET; 0% at EC30 CNP, 100% saturating CNP; activation, % at 10 µM;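 active = activation at 10 µM reaching about 35% in either raw or pattern-adjusted values, limit read from the data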
Target sequence (P20594 whole entry, looked up): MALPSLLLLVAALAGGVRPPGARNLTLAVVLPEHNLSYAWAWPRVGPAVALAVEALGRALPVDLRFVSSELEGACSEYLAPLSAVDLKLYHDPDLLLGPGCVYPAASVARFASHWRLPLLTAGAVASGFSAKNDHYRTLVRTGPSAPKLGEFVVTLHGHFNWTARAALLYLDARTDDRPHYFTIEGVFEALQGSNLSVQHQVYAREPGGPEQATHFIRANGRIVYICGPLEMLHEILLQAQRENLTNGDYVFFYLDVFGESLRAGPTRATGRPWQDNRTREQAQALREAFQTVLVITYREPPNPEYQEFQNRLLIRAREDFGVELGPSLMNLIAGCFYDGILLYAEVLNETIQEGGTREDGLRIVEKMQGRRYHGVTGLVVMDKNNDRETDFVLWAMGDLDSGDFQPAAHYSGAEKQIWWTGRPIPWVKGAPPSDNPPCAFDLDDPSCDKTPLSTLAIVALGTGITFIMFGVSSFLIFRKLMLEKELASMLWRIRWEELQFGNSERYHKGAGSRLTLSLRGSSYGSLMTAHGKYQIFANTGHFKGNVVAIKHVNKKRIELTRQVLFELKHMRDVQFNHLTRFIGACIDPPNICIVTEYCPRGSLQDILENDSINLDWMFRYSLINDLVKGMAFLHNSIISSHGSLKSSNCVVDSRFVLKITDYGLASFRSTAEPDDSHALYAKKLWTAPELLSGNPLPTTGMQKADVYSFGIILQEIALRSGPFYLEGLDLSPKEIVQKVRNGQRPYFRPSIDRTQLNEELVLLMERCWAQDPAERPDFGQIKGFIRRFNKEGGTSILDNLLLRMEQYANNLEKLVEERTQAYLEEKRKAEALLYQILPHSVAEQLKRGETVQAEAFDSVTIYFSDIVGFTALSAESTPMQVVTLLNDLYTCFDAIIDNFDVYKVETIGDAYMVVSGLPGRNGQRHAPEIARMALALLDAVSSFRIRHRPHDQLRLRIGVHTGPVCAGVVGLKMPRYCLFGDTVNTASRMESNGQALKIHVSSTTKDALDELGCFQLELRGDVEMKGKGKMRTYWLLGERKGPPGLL
Bfl-1 A1 inh = inhibitors of the anti-apoptotic protein A1, read as caspase activation. 330,000 tested, 0.066% active. AID 2462. MEF A1-2A-BIM cells, Caspase-Glo 3/7 luminescence, 3 h; percent of clofoctol response, vehicle zero. caspase activation, % (no concentration beside the values);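 active = over half of replicate activation scores above 10%, or exactly half above 10 with the replicate mean above 10; inconclusive = replicate mean below 10 yet half the replicates above 10; inactive = over half of replicates below 10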
HSV replic up = HSV replication enhancement; HSV replication augmentation in cells, fold increase; maximum fold increase; 220,000 tested, 0.005% active; AID 1956; in the data active = maximum fold increase above about 1.5; inconclusive = no clear call, values can overlap the other calls; tested in PC3 cells
NPR1 activator = GC-A (human) enzyme activation; activation, % at 10 µM; HEK293 GC-A cells, cGMP TR-FRET, EC30 ANP; 0% at EC30 ANP, 100% saturating ANP; P16066; 370,000 tested, 0.14% active; in the data active = activation above about 40%
TAG inh = inhibitors of triacylglycerol accumulation; H9c2 cells, Nile Red lipid (TAG) fluorescence; cells loaded with 200 µM oleic acid; inhibition, % at 12.5 µM; 230,000 tested, 0.66% active; AID 651582;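 active = pattern-corrected inhibition of lipid staining of at least 50% with the nuclear-stain viability signal not falling by more than 50%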;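 also: 0% = DMSO wells and 100% = triacsin C control wells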
Yeast cmpd fluor = counter-screen for efflux pump inhibitors: compound fluorescence; shares compounds with Efflux pump mplx; S. cerevisiae AD/pABC3, flow cytometry; fluorescence ratio to DMSO, % at 10 µM; 1,700 tested, 4% active; AID 588517;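 active = fluorescence ratio to DMSO above its plate's cutoff, the plate mean ratio plus 5 SD, cut at about 210% in these data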;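 also: unstained yeast with no Nile Red so the signal is compound autofluorescence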
Mdr1 pump inh = inhibitors of Candida albicans Mdr1 efflux pump; shares compounds with Efflux pump mplx; S. cerevisiae AD/CaMDR1, Nile Red efflux, flow cytometry; inhibition, % at 10 µM; 1,700 tested, 1% active; in the data active = inhibition above about 26%;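 also: 0% = DMSO vehicle and 100% = reference inhibitor; higher means more Nile Red retained so more efflux inhibition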
Cdr2 pump inh = Candida Cdr2 efflux pump inhibition. shares compounds with Efflux pump mplx. S. cerevisiae AD/CaCDR2, Nile Red retention, flow cytometry. Nile Red retention ratio vs DMSO, % at 10 µM. 1,700 tested, 4% active. AID 588520; in the data active = Nile Red retention ratio vs DMSO above about 190%;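 also: higher ratio means more blocking of Cdr2 efflux of the dye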
Cdr1 pump inh = inhibitors of Candida albicans Cdr1 efflux pump | shares compounds with Efflux pump mplx | S. cerevisiae AD/CaCDR1, Nile Red efflux, flow cytometry | inhibition, % at 10 µM | 1,700 tested, 1% active;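 active = inhibition above the screen-wide mean plus twice its standard deviation, cut at about 32% in these data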
Numbers without * were called inactive. Shown are actives, neighbours in structure and some others; about 1% of the full set was active somewhere.

Results for O=C(/C=C/c1ccc2c(c1)OCO2)NCCCN1CCOCC1 ?
Efflux pump mplx: 11*; GC-B act: -2; Bfl-1 A1 inh: 0; HSV replic up: inactive; NPR1 activator: 1; Yeast cmpd fluor: 98; Mdr1 pump inh: 0; Cdr2 pump inh: 100; Cdr1 pump inh: 0

Results for O=C(NC1CCCc2ccccc21)c1cncc(Br)c1 (centres undefined) ?
Efflux pump mplx: 3.4*; GC-B act: -8; Bfl-1 A1 inh: -1; HSV replic up: inactive; NPR1 activator: -5; TAG inh: -19; Yeast cmpd fluor: 96; Mdr1 pump inh: 0; Cdr2 pump inh: 92; Cdr1 pump inh: 0

What do the screens show for `O=C(Nc1ccccc1C(=O)O)c1ccc(NC(=O)c2ccc(Br)o2)cc1`?
Efflux pump mplx: 0; GC-B act: 4; Bfl-1 A1 inh: -2; HSV replic up: inactive; NPR1 activator: 1; Yeast cmpd fluor: 103; Mdr1 pump inh: 0; Cdr2 pump inh: 93; Cdr1 pump inh: 0

Results for CN1[C@@H](Cc2ccccc2)COc2cc(F)ccc2S1(=O)=O ?
GC-B act: -2; NPR1 activator: 2

Results for O=C(COCc1ccccc1)N1CCC(Oc2cccnc2)CC1 ?
GC-B act: -8; NPR1 activator: 0

Results for Cc1cccc(C)c1NC(=O)[C@H]1CC(=O)O[C@@H]1c1ccccc1 ?
GC-B act: 6; NPR1 activator: -2

What do the screens show for `Cc1occc1C(=O)NNC(=O)c1ccccc1F`?
Efflux pump mplx: 1.1*; GC-B act: 4; Bfl-1 A1 inh: -2; HSV replic up: inactive; NPR1 activator: 3; TAG inh: 2; Yeast cmpd fluor: 105; Mdr1 pump inh: 0; Cdr2 pump inh: 104; Cdr1 pump inh: 0

How did CCCCCCCCCCOC(=O)Cn1c(COc2ccc(Cl)cc2)[n+](C)c2ccccc21 do in these assays?
Efflux pump mplx: 3.1*; GC-B act: -6; Bfl-1 A1 inh: 1; NPR1 activator: -15; Yeast cmpd fluor: 115; Mdr1 pump inh: 0; Cdr2 pump inh: 222*; Cdr1 pump inh: 0

Results for CNCc1ccccc1OCC(=O)Nc1ccccc1 ?
Efflux pump mplx: 8.2*; GC-B act: 2; Bfl-1 A1 inh: -1; HSV replic up: inactive; NPR1 activator: 2; Yeast cmpd fluor: 106; Mdr1 pump inh: 0; Cdr2 pump inh: 106; Cdr1 pump inh: 0

What do the screens show for `O=C(NCc1ccc(/C=N\NC(=O)C(=O)Nc2ccccc2Br)o1)C(=O)Nc1ccccc1`?
Efflux pump mplx: 0.7*; GC-B act: -8; Bfl-1 A1 inh: 11*; NPR1 activator: -26; TAG inh: -6; Yeast cmpd fluor: 102; Mdr1 pump inh: 0; Cdr2 pump inh: 109; Cdr1 pump inh: 0

What do the screens show for `C/C(=N\NC(=O)CSCc1ccccc1Br)c1cccc([N+](=O)[O-])c1`?
Efflux pump mplx: 6.5*; GC-B act: -5; Bfl-1 A1 inh: 0; HSV replic up: inactive; NPR1 activator: -4; Yeast cmpd fluor: 100; Mdr1 pump inh: 0; Cdr2 pump inh: 96; Cdr1 pump inh: 0

What do the screens show for `O=C(Nc1ccc(C(F)(F)F)cc1)OC1CCC12CCCCC2` (centres undefined)?
GC-B act: 4; NPR1 activator: 3

How did CC(=O)Nc1ccc(C(=O)OCC(=O)c2ccc(F)cc2)cc1 do in these assays?
Efflux pump mplx: 32*; GC-B act: -2; Bfl-1 A1 inh: -1; HSV replic up: inactive; NPR1 activator: 10; Yeast cmpd fluor: 97; Mdr1 pump inh: 0; Cdr2 pump inh: 106; Cdr1 pump inh: 0

What do the screens show for `Cn1cccc1CC(=O)NN=C/C=C\c1ccco1`?
GC-B act: -2; NPR1 activator: -4

What do the screens show for `COCCn1c(C)cc(C(=O)CSc2nc(C)nc3sc4c(c23)CCC4)c1C`?
Efflux pump mplx: 1.6*; GC-B act: 5; Bfl-1 A1 inh: 1; HSV replic up: inactive; NPR1 activator: -11; Yeast cmpd fluor: 110; Mdr1 pump inh: 0; Cdr2 pump inh: 112; Cdr1 pump inh: 0

What do the screens show for `CN1CCN(C(=O)CSc2ccc(C(F)(F)F)cc2[N+](=O)[O-])CC1`?
Efflux pump mplx: 14*; GC-B act: 6; Bfl-1 A1 inh: 0; HSV replic up: inactive; NPR1 activator: -3; Yeast cmpd fluor: 108; Mdr1 pump inh: 0; Cdr2 pump inh: 120; Cdr1 pump inh: 0

Results for Cc1ccc(Nc2cc(C)nc3ncnn23)c(Cl)c1 ?
Efflux pump mplx: 0; GC-B act: 2; Bfl-1 A1 inh: 0; HSV replic up: inactive; NPR1 activator: 4; TAG inh: 27

How did CCC1CCCCN1CCCNC(=O)CN1C(=O)COc2ccc(S(=O)(=O)N3CCOCC3)cc21 (centres undefined) do in these assays?
Efflux pump mplx: 43*; GC-B act: 4; Bfl-1 A1 inh: 0; NPR1 activator: 6; Yeast cmpd fluor: 103; Mdr1 pump inh: 0; Cdr2 pump inh: 94; Cdr1 pump inh: 0

How did CC1=CC(=O)C(C(C)C)=C/C1=N\OS(=O)(=O)c1ccccc1 do in these assays?
GC-B act: 7; NPR1 activator: -10

Results for O=C(/C=C/c1ccc(Cl)cc1)c1cccnc1 ?
Efflux pump mplx: 0; GC-B act: -16; Bfl-1 A1 inh: 0; HSV replic up: inactive; NPR1 activator: -11; TAG inh: -9

How did CCN(CC)c1ccc(/C=C/c2ccc3ccc(OC)cc3[n+]2CC)cc1 do in these assays?
Efflux pump mplx: 16*; GC-B act: -11; Bfl-1 A1 inh: -1; NPR1 activator: -16; Yeast cmpd fluor: active; Mdr1 pump inh: 11; Cdr2 pump inh: 155; Cdr1 pump inh: 9

How did CCOc1cc(CNc2ccc(OC)cc2)cc(Br)c1OCC(=O)NC(C)(C)C do in these assays?
Efflux pump mplx: 0; GC-B act: -5; Bfl-1 A1 inh: 1; HSV replic up: inactive; NPR1 activator: -1

How did CCCCN(C)C(=O)c1cn(C(C)c2ccccc2)nn1 (centres undefined) do in these assays?
GC-B act: 1; NPR1 activator: 1

Results for COc1ccc(C[C@H]2CN3C(=NC[C@@H]3C(C)C)N2CCNC(=O)c2ccc(C)c(Br)c2)cc1 ?
Efflux pump mplx: 0; Bfl-1 A1 inh: 0; HSV replic up: inactive
